Measured values from PubChem BioAssay (NCI).
Values joined by “and” are separate entries in the source; they are usually repeats but may differ in a detail not shown here. Equal entries are not always repeated. About 79,000 compounds went through this panel and 15% of them were active in at least one assay; those are over-represented in the sample as a whole. No stated cut-off is given here; in the data, active means growth inhibition above about 70%; inactive means the rest.

Experiments:
[1] = NCI Yeast Anticancer Drug Screen. Data for the rad50 strain (AID 155);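 further: 0% = growth of vehicle-only cultures of the same strain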; settings: S. cerevisiae rad50 strain growth inhibition, active compounds read high; at 50.0 µM unless noted
Procedure, shortened: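 DNA repair mutant yeast, compound exposure, growth read-out; inhibition is taken relative to vehicle.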

[2] = NCI Yeast Anticancer Drug Screen. Data for the mec2-1 strain (AID 157); settings: S. cerevisiae mec2-1 strain, active compounds read high; at 50.0 µM unless noted
Procedure, shortened: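 Cells of the genetically defined mec2-1 yeast strain are incubated with test compound. Inhibition of growth is calculated against vehicle-treated controls.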

[3] = NCI Yeast Anticancer Drug Screen. Data for the sgs1 mgt1 strain (AID 161);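 further: 0% = growth of cultures given vehicle only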; settings: S. cerevisiae sgs1 mgt1 strain, active compounds read high; at 50.0 µM unless noted
Procedure, shortened: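 Genetically altered yeast, compound exposure, growth inhibition relative to vehicle.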

[4] = NCI Yeast Anticancer Drug Screen. Data for the cln2 rad14 strain (AID 165);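 further: 0% = growth equal to vehicle treated cultures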; settings: S. cerevisiae cln2 rad14 strain, active compounds read high; at 50.0 µM unless noted
Procedure, shortened: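 The screen exposed genetically defined yeast (cln2 rad14) to test compounds and scored growth inhibition relative to vehicle-treated controls.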

[5] = NCI Yeast Anticancer Drug Screen. Data for the bub3 strain (AID 167); settings: S. cerevisiae bub3 mutant strain, active compounds read high; at 50.0 µM unless noted
Procedure, shortened: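 In this screen, a yeast mutant lacking normal mitotic checkpoint function is challenged with compound. Relative growth versus vehicle gives the inhibition value.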

[6] = NCI Yeast Anticancer Drug Screen. Data for the mlh1 rad18 strain (AID 175); settings: S. cerevisiae mlh1 rad18 strain growth inhibition, active compounds read high; at 50.0 µM unless noted
Procedure, shortened: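 Compound-treated yeast growth, normalised to vehicle controls. Strain bears defined DNA repair mutations.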

Measured: growth inhibition

CC1C(=O)C(c2cccs2)(C2CCCCC2)CC[N+]1(C)C (stereo unspecified)
inactive: [1] 0% | [2] 4.5% | [3] -6.05% | [4] -19.1% | [5] 1.25% | [6] 17.4%

CCN(CC(COc1ccc2c(c1)[n+]([O-])nc(N)[n+]2[O-])OC(C)=O)C(C)=O (stereo unspecified)
inactive: [1] 42.9% | [2] 38.3% | [3] 41.5% | [4] 40.1% | [5] 25.4% | [6] 41.3%

CC(=O)OC1=C2OC(=O)C3(C2C=CC=C1)C1C=CC=CC13 (stereo unspecified)
inactive: [1] -17.9% | [2] 1.3% | [3] 2.8% | [4] -2.45% | [5] -13.8% | [6] -1.95%

CCOC(=O)CN(Cn1cncn1)Cn1cncn1
inactive: [1] 26% | [2] 5.55% | [3] 22.2% | [4] -30.2% | [5] -43.4% | [6] 10.8%

CSC(C1c2ccccc2N(c2ccc(C)cc2)c2[nH]c(=O)n(C)c(=O)c21)S(=O)(=O)c1ccc(C)cc1 (stereo unspecified)
inactive: [1] 23.1% | [2] 0% | [3] -21.8% | [4] -29% | [5] 0.15% | [6] 16.6%

ON=C(c1ccccn1)c1ccccn1
inactive: [1] 11.1% | [2] -7.6% | [3] 7.05% | [4] 4.35% | [5] -8.25% | [6] 3.8%

Cc1cccc[n+]1C
inactive: [1] 3.45% | [2] 4.35% | [3] 0.05% | [4] -19.2% | [5] 22.9% | [6] 4.05%

CC(=O)Oc1c(C)c2c(c3ncccc13)OC(C)C2 (stereo unspecified)
inactive: [1] 39.2% | [2] 14.1% | [3] 32.4% | [4] 19.1% | [5] 40.1% | [6] 34.8%

CCn1c2ccccc2c2ccccc21
inactive: [1] 27.2% | [2] -6% | [3] -10.2% | [4] 13.8% | [5] -8.15% | [6] 17.4%

CC(=O)OC[C@@]12C[C@H]3C(=O)C(C)(C)C[C@H]3[C@]1(C)[C@@H](OC(C)=O)[C@]1(O)[C@H]([C@@H](OC(=O)c3ccccc3)[C@@H](C)[C@H]1OC(C)=O)[C@H]2OC(C)=O
inactive: [1] -13.6% | [2] -26.9% | [3] 3.25% | [4] -3.25% | [5] 10.8% | [6] -3.15%

CC(C)CCC[C@@H](C)[C@H]1CC[C@H]2[C@@H]3CCC4=CC(=O)NCC[C@]4(C)[C@H]3CC[C@]12C
inactive: [1] 12.8% | [2] -3.25% | [3] 34.6% | [4] 27.2% | [5] -9.35% | [6] 15.9%

Cc1[nH]c2c(ccc3c2ccc2c(=O)c(C)c(C)[nH]c23)c(=O)c1C
inactive: [1] -2.05% | [2] -7.45% | [3] -4.35% | [4] -29% | [5] -0.3% | [6] 2.3%

O=c1ccn(C2OC(COC3CCCCO3)C(OC3CCCCO3)C2OC2CCCCO2)c(=O)n1-c1ccccc1 (stereo unspecified)
inactive: [1] 39.7% | [2] -4.8% | [3] 10.1% | [4] -1.4% | [5] -2.65% | [6] 5.25%

NCc1cc(Br)ccc1O
inactive: [1] 24.4% | [2] 3.3% | [3] 23.5% | [4] -66.2% | [5] -11% | [6] 20.6%

Cc1ccc(S(=O)(=O)C2CC(=O)N(c3ccc(F)c(Cl)c3)C2=O)cc1 (stereo unspecified)
inactive: [1] -26.6% | [2] 4.55% | [3] -7.6% | [4] -19.2% | [5] 4.2% | [6] -11.7%

CN1C(=O)OC2OC(C)(c3ccc(S(=O)(=O)c4ccccc4)cc3)C(=O)CC21 (stereo unspecified)
inactive: [1] -7.1% | [2] 22.7% | [3] -10.5% | [4] -27% | [5] 5.65% | [6] 2.25%

CC(=O)N(C(=O)CC(=O)NNCc1ccccc1Cl)c1ccc(Cl)cc1
inactive: [1] -11.4% | [2] -14.2% | [3] -19.6% | [4] -11.4% | [5] -17% | [6] 6.3%

COc1cc(OC)c(-c2nc3ccccc3c(=O)o2)cc1OC
inactive: [1] 4.9% | [2] 1% | [3] -3.65% | [4] 0.9% | [5] -0.75% | [6] 7.75%

Cc1cccc2c1/C(=C1/c3ccccc3C(=O)c3cccc(C)c31)c1ccccc1C2=O
inactive: [1] -4.85% | [2] -24.1% | [3] -3.45% | [4] 14.3% | [5] -1.2% | [6] -6.15%

CC1([N+](=O)[O-])COC(Cc2ccccc2)OC1 (stereo unspecified)
inactive: [1] -7.7% | [2] -4% | [3] -16.9% | [4] -17.3% | [5] -18% | [6] -5%

COc1ccc(-c2sc(C)nc2O)cc1
inactive: [1] 7.75% | [2] 2.35% | [3] 0.3% | [4] -20.8% | [5] -15.5% | [6] 7.2%

CC1(C)C2CCC3(C2)CS(=O)(=O)N2OC231 (stereo unspecified)
inactive: [1] 6.55% | [2] -35.9% | [3] -31.1% | [4] -20.1% | [5] -26.9% | [6] -9.7%

O=C1NC(N/N=C\C(O)C(O)C(O)CO)=N/C1=C/c1ccc(Cl)cc1 (stereo unspecified)
inactive: [1] 43.2% and 45.5% | [2] 37% and 43% | [3] 44.8% and 35.1% | [4] 36.8% and 26.8% | [5] 38.1% and 43% | [6] 14.8% and 38.6%

O=S1(=O)C(=C(c2ccccc2)c2ccccc2)S(=O)(=O)c2ccccc21
inactive: [1] 39.7% | [2] 13.3% | [3] 13.9% | [4] 23.9% | [5] -6.55% | [6] 29.1%

CCOC(=O)CCC(NC(=O)OCc1ccccc1)C(=O)NNC(=O)OC(C)(C)C (stereo unspecified)
inactive: [1] 30.1% | [2] 22% | [3] 36.5% | [4] 15.7% | [5] 5.15% | [6] 21.3%

CCN(CC)CCNc1ccc2ncn3c4cc(=O)ccc4c(O)c1c23
inactive: [1] -2.3% | [2] -31.5% | [3] -46.4% | [4] 7.9% | [5] -7.85% | [6] 4.3%

O=c1cc2ccc(Cl)cc2n[nH]1
inactive: [1] 8.1% | [2] 2.7% | [3] 2.05% | [4] -33.4% | [5] -14.3% | [6] 4.5%

COc1ccc2c(c1)CCN1CCCc3ccccc3C21 (stereo unspecified)
inactive: [1] 22.4% | [2] 2.75% | [3] 6.3% | [4] 25.8% | [5] 14.8% | [6] -5.75%

CC(C)N(C(=O)c1ccc(C(=O)N(c2ccccc2)C(C)C)cc1)c1ccccc1
inactive: [1] -40.5% | [2] -7.45% | [3] -1.25% | [4] 36% | [5] -3.45% | [6] 14.4%

O=S1(=O)CCC(c2ccccc2)C1 (stereo unspecified)
inactive: [1] 2.3% | [2] -10.7% | [3] -13.8% | [4] 0.45% | [5] -12.3% | [6] -7.15%

CC1=NN(C(=O)CC(=O)Nc2ccc(C)cc2)C(=O)C1N=Nc1ccc(S(=O)(=O)c2ccc(N=NC3C(=O)N(C(=O)CC(=O)Nc4ccc(C)cc4)N=C3C)cc2)cc1 (stereo unspecified)
inactive: [1] 49.8% | [2] 36% | [3] 36.8% | [4] 21.2% | [5] -1.2% | [6] 39.6%

NCCNc1ccccc1
inactive: [1] -32.9% | [2] -62% | [3] -42.2% | [4] 6.6% | [5] -20.4% | [6] -22.9%

COc1ccc(C)cc1NC(=O)Nc1ccccc1F
inactive: [1] 6.9% | [2] 15.2% | [3] 6.15% | [4] 3.3% | [5] -0.4% | [6] 5.15%

CN(Cc1ccc(Cl)cc1)N=Nc1ccc(C(=O)O)cc1
inactive: [1] -5.5% | [2] 4.4% | [3] 24.7% | [4] 25.8% | [5] 16.6% | [6] 24.6%

CCC1(CC)SC=C(C)NC1=O
inactive: [1] -4.65% | [2] -1.65% | [3] 12.6% | [4] -24.7% | [5] -14.7% | [6] 6.75%

CC(C)OC(=O)CC1NS(=O)(=O)c2ccccc21 (stereo unspecified)
inactive: [1] 3.9% | [2] 1% | [3] -9.7% | [4] 24.6% | [5] -16.6% | [6] 20.6%
